The text below walks through data of PubChem BioAssay (NCI).

Some test systems named below: NCI-H23 lung; NCI-H322M lung; NCI-H460 lung; HOP-92 NSCLC; NCI-H522 lung; A549/ATCC NSCLC; 786-0 renal; DU-145 prostate; K-562 leukemia; MALME-3M melanoma; MDA-MB-231 breast; RXF 393 renal; SF-268 CNS; SF-295 CNS; SF-539 CNS; UACC-257 melanoma; M14 melanoma; HCT-15 colon; HOP-62 NSCLC; COLO 205 colon.
Holding throughout (assay): NCI-60 one-dose screen, 48 h (100 = growth as untreated, 0 = no growth, -100 = all killed)
What all share (settings): 10 µM unless noted

About 83,000 compounds went through this panel and 20% of them were active in at least one assay; those are over-represented in the sample as a whole.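 A percent growth of 40 corresponds to 60% growth inhibition; 0 means no net growth; -100 means all cells died. Active threshold: below 10.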 Unmarked numbers belong to inactive results. Activity calls are given as the source filed them.

Regarding `OCCNc1nc(Nc2ccc(C3=NN(c4cc(Cl)cc(Cl)c4)C(c4ccc(C(F)(F)F)cc4)C3)cc2)nc(N2CCOCC2)n1` (centres undefined), the growth with NCI-H23 lung is 76%; in the assay with NCI-H322M lung it was 80.3%; with NCI-H460 lung it was 46.4%; in the assay on HOP-92 NSCLC, 98.6%; in the assay on NCI-H522 lung, 85.3%; in the assay on A549/ATCC NSCLC, 59.2%. For the same compound, the growth in the assay on 786-0 renal was 42.7%; in the assay with DU-145 prostate it was 82.7%; in the assay on K-562 leukemia, 53.9%; with MALME-3M melanoma, 90%; in the assay on MDA-MB-231 breast, 59.7%; in the assay with RXF 393 renal, 19.7%. The growth with SF-268 CNS is 74.1%; in the assay on SF-295 CNS, 71%; with SF-539 CNS, 54.3%; in the assay with UACC-257 melanoma, 94.5%; with M14 melanoma, 90.5%; in the assay on HCT-15 colon, 49.3%.
As to `CC[C@@H](C)[C@H](NC(=O)Cn1cc(CNC(=O)[C@@H](NC(=O)OCc2ccccc2)C(C)C)nn1)C(=O)O`, the growth in the assay on NCI-H23 lung was 101%; with HOP-62 NSCLC, 114%; in the assay with NCI-H460 lung, 110%; in the assay with HOP-92 NSCLC it was 102%; in the assay on NCI-H522 lung, 101%; with A549/ATCC NSCLC, 101%. Also, the growth with 786-0 renal was 106%; in the assay with COLO 205 colon, 124%; in the assay on DU-145 prostate, 114%; with K-562 leukemia, 104%; in the assay with MALME-3M melanoma, 105%; in the assay with MDA-MB-231 breast it was 99.4%. The growth in the assay on RXF 393 renal is 104%; in the assay with SF-268 CNS, 114%; with SF-295 CNS, 94.1%; with SF-539 CNS, 105%; in the assay on UACC-257 melanoma, 101%; in the assay with M14 melanoma it was 107%. Further, the growth in the assay on HCT-15 colon is 111%.
Consider `CN1C(=O)N(C)C2(c3ccccc3)n3c(s/c(=C\c4ccccc4)c3=O)=NNC12c1ccccc1` (centres undefined), for which the growth with NCI-H23 lung is 97.2%; with HOP-62 NSCLC, 101%; in the assay on NCI-H460 lung, 91.6%; in the assay on HOP-92 NSCLC, 89.5%; in the assay on NCI-H522 lung, 84.3%; in the assay on A549/ATCC NSCLC, 89.1%. Also, the growth with 786-0 renal was 98.3%; in the assay with COLO 205 colon, 112%; with DU-145 prostate it was 93%; in the assay with K-562 leukemia, 71.2%; with MALME-3M melanoma, 86.9%; with MDA-MB-231 breast, 85.1%. Further, the growth in the assay on RXF 393 renal was 86.8%; in the assay with SF-268 CNS it was 96.9%; with SF-295 CNS, 97.3%; in the assay with SF-539 CNS, 93.1%; with UACC-257 melanoma, 98.3%; with M14 melanoma, 83.4%. In the assay with HCT-15 colon, the growth is 89.5%.
Regarding `O=Cc1c(OCc2cnnn2CC(=O)Nc2ccc(Cl)cc2)ccc2ccccc12`, the growth in the assay with NCI-H23 lung is 101%; in the assay with NCI-H460 lung it was 104%; in the assay on HOP-92 NSCLC it was 103%; with NCI-H522 lung, 89.3%; in the assay on A549/ATCC NSCLC it was 104%; with 786-0 renal, 100%. In addition, the growth is 115% in the assay with COLO 205 colon; 109% in the assay on DU-145 prostate; 98.6% in the assay on K-562 leukemia; 95.2% in the assay on MALME-3M melanoma; 98% in the assay on MDA-MB-231 breast; 111% in the assay with RXF 393 renal. Also, the growth with SF-268 CNS was 99%; with SF-295 CNS, 104%; with SF-539 CNS, 94.5%; in the assay with UACC-257 melanoma, 94.6%; in the assay with M14 melanoma, 100%; in the assay on HCT-15 colon, 101%.
For the compound `NCCOc1ncccc1/C=C1\c2ccccc2-c2ccc(F)cc21`, the growth was -6.99% (active) with NCI-H23 lung; 11.1% in the assay with HOP-62 NSCLC; -33.3% (active) in the assay on NCI-H460 lung; 29.8% in the assay on HOP-92 NSCLC; 37.7% with NCI-H522 lung; -51.9% (active) in the assay with A549/ATCC NSCLC. The growth was 6.26% (active) with 786-0 renal; -30.1% (active) in the assay with COLO 205 colon; 7.83% (active) in the assay on DU-145 prostate; 3.28% (active) with K-562 leukemia; 32.3% in the assay on MALME-3M melanoma; 34.7% with MDA-MB-231 breast. Also, the growth with RXF 393 renal was 25.2%; with SF-268 CNS, 23.2%; in the assay with SF-295 CNS, 2.01% (active); in the assay on SF-539 CNS it was 11.5%; in the assay with UACC-257 melanoma, 67.6%; in the assay with M14 melanoma it was 25.2%. Besides, the growth in the assay with HCT-15 colon is 3.22% (active).
For the compound `CCOc1ccccc1CN1CCc2nc3cc(C(C)(C)C)[nH]n3c(=O)c2C1`, the growth was 97% in the assay on NCI-H23 lung; 99.6% with HOP-62 NSCLC; 107% in the assay on NCI-H460 lung; 112% with HOP-92 NSCLC; 77.1% in the assay on NCI-H522 lung; 112% in the assay on A549/ATCC NSCLC. The growth in the assay with 786-0 renal was 90.8%; with COLO 205 colon, 112%; in the assay on DU-145 prostate it was 115%; with K-562 leukemia, 87.2%; in the assay on MALME-3M melanoma, 107%; in the assay on MDA-MB-231 breast it was 92.3%. Also, the growth in the assay on RXF 393 renal was 93.5%; with SF-268 CNS, 105%; with SF-539 CNS, 93.7%; with UACC-257 melanoma, 108%; in the assay on M14 melanoma, 91.6%; in the assay with HCT-15 colon it was 97.4%.
Turning to `COc1cc2c(cc1OC)C(=O)C(CC1CCN(C(=O)Nc3ccc(C)cc3)CC1)C2` (centres undefined), the growth in the assay with NCI-H23 lung was 100%; in the assay with HOP-62 NSCLC it was 99.1%; with NCI-H460 lung, 97.3%; with HOP-92 NSCLC it was 62.5%; in the assay on NCI-H522 lung, 87.8%; with A549/ATCC NSCLC, 108%. Besides, the growth was 101% with 786-0 renal; 110% in the assay with COLO 205 colon; 104% in the assay on DU-145 prostate; 91.1% in the assay on MALME-3M melanoma; 76.7% in the assay on MDA-MB-231 breast; 96.8% with SF-268 CNS. Besides, the growth is 96.5% in the assay with SF-295 CNS; 92.8% in the assay with SF-539 CNS; 119% in the assay with UACC-257 melanoma; 97.5% with M14 melanoma; 94.5% in the assay on HCT-15 colon.
As for `CCOC(=O)C1=C(C)N=c2s/c(=C\c3cc(Cl)ccc3O)c(=O)n2C1c1ccc(OC)cc1` (centres undefined), the growth in the assay on NCI-H23 lung was 88.1%; in the assay with HOP-62 NSCLC, 110%; with NCI-H460 lung, 91.6%; in the assay with HOP-92 NSCLC it was 69.2%; with NCI-H522 lung, 81%; in the assay on A549/ATCC NSCLC, 94.9%. The growth with 786-0 renal is 94.6%; in the assay with COLO 205 colon it was 101%; in the assay on DU-145 prostate, 107%; in the assay on K-562 leukemia, 73.8%; in the assay with MALME-3M melanoma, 109%; in the assay with MDA-MB-231 breast it was 95.1%. Moreover, the growth was 80.9% in the assay with RXF 393 renal; 107% with SF-268 CNS; 111% in the assay on SF-295 CNS; 118% in the assay with SF-539 CNS; 101% in the assay on UACC-257 melanoma; 88.4% with M14 melanoma. Also, the growth with HCT-15 colon is 98.6%.
Consider `O=C(O)c1cn(C2CC2)c2cc(N3CCN(C(=O)C[n+]4ccccc4)CC3)c(F)cc2c1=O`, for which the growth is 104% in the assay with NCI-H23 lung; 103% in the assay with HOP-62 NSCLC; 106% in the assay on NCI-H460 lung; 98.5% with HOP-92 NSCLC; 93.4% with NCI-H522 lung; 99.1% in the assay with A549/ATCC NSCLC. For the same compound, the growth was 98.5% in the assay on 786-0 renal; 121% in the assay on COLO 205 colon; 102% with DU-145 prostate; 99.5% in the assay on MALME-3M melanoma; 105% in the assay with MDA-MB-231 breast; 95.3% with SF-268 CNS. Further, the growth with SF-295 CNS was 101%; in the assay on SF-539 CNS, 95.1%; in the assay on UACC-257 melanoma, 101%; with M14 melanoma it was 106%; with HCT-15 colon, 102%.
